# Source: PubChem
# FID counter: displaces DNA intercalator in HCV helicase counter-screen. inhibition, % at 7.9 µM. DNA fluorescent intercalator displacement, fluorescence. 0.17% of 290,000 active; in the data active = inhibition above about 37%;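 also: 0% = vehicle and 100% = reference compound; higher means more ethidium bromide displaced from hairpin DNA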
# ANO1 block: blocks the mouse calcium-activated chloride channel TMEM16A; 1.2% of 310,000 active; normalized B-score (activity score, 25-100; higher = stronger inhibition) at 10 µM; Q8BHY3; HEK293 TMEM16A/YFP iodide influx fluorescence, ionomycin; AID 588511;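 active = ratio plate-corrected score three or more library SD toward inhibition, starting fluorescence score within five deviations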;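 also: score derived from kinetic fluorescence span divided by baseline fluorescence per well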
# PREPL inhibitor: human PREPL enzyme inhibition; Q4J6C6; recombinant PREPL, fluorescence polarization activity-based probe; inhibition, % at 5.96 µM; 0.68% of 320,000 active; in the data active = inhibition above about 43%;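 also: 0% = enzyme with DMSO and 100% = wells lacking enzyme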
# PP5 inh: inhibitors of human protein phosphatase 5 (PP5); P53041; purified PP5c, OMFP substrate fluorescence; inhibition, % at 6.7 µM; 0.18% of 320,000 active; AID 1987;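 active = inhibition above the campaign's mean inhibition across all tested compounds plus 3 SD, cut at about 9.5% in these data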;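 also: 0% = DMSO only and 100% = 100 µM cantharidin control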
# Target sequence (P53041 whole entry, looked up): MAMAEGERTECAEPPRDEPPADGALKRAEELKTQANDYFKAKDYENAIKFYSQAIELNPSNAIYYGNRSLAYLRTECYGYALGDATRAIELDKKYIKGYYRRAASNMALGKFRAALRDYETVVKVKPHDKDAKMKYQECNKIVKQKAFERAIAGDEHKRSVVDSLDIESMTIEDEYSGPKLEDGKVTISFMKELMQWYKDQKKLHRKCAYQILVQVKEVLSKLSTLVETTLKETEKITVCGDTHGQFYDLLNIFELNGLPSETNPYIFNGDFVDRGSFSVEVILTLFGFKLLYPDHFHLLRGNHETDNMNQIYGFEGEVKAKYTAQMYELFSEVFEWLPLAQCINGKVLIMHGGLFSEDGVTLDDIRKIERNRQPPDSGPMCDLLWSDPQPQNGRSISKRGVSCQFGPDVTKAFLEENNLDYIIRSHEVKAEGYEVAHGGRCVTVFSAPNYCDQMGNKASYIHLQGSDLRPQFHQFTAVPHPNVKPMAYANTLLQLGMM
# PP1 counter: counter-screen for PP5 inhibitors: inhibitors of human PP1-alpha; P62136; purified PP1alpha, OMFP fluorescence; inhibition, % at 6.7 µM; 0.9% of 320,000 active;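 active = inhibition above the mean inhibition of all tested compounds plus 3 SD, computed separately for each screening campaign, cut at about 15% in these data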
# ANO1 activ: activates or potentiates the mouse TMEM16A chloride channel | 0.3% of 340,000 active | B-score at 10 µM | AID 623877 | HEK293 TMEM16A/YFP-H148Q/I152L, iodide quench fluorescence; stronger effect = lower value | Q8BHY3;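 active = fluorescence-ratio B-score plate-corrected deviation score at least 3 library SD below zero, with starting fluorescence score within 5 deviations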;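 also: channel opened by trigger with iodide after compound preincubation; score built on the fluorescence ratio of max minus min over baseline; more negative score means more quench and so TMEM16A activation or potentiation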
# TMEM16A reconf: reconfirmed blocker of mouse TMEM16A calcium-activated chloride channel. shares compounds with ANO1 block. HEK293 TMEM16A/YFP-H148Q, iodide quench fluorescence; ionomycin added to raise cell calcium. inhibition, % at 10 µM. 39% of 2,300 active. AID 652189;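 active = mean duplicate percent inhibition, scaled so buffer wells are 0 and the reference blocker 100, over three buffer SD above buffer mean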
# HEK293 Ca mobil: alters calcium mobilization in TMEM16A HEK293 cells, counter-screen; shares compounds with ANO1 block; TMEM16A/YFP HEK293, Fluo4 calcium mobilization; calcium response (% of ionomycin), % at 10 µM; 2% of 2,300 active; AID 652231;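 active = duplicate-averaged calcium signal over 20% of the ionomycin maximum, relative to buffer baseline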;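 also: each well's signal is peak minus trough fluorescence divided by its pre-addition baseline; 0% = buffer wells and 100% = ionomycin wells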
# Parental YFP cnt: acts in parental YFP-HEK293 cells lacking TMEM16A, counter-screen; shares compounds with ANO1 block; iodide YFP quench, ionomycin; YFP ratio F(max-min)/F0 at 10 µM; 2,300 tested, under 10 active; AID 652233;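 active = yellow fluorescent protein signal ratio exceeding the buffer control mean by over 5 SD of those controls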;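 also: ratio is mean of duplicate wells from kinetic YFP trace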
# ClC-1 rat inh: blocks the rat ClC-1 voltage-dependent chloride channel | shares compounds with ANO1 block | CHO ClC-1-YFP, iodide influx fluorescence quench; iodide control reads 0, buffer control 100 | ratio percent, % at 10 µM | 2,300 tested, under 10 active | AID 652236;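 active = duplicate-mean ratio percent above the mean of iodide-only control wells, which defines zero, plus 5 of their SD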;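 also: higher percent means stronger block of ClC-1 iodide influx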
# Active calls of the source: *; i = inactive; · = not tested or not shown. Hits are enriched below; roughly 2.7% of the tested compounds scored in any of these assays.
SMILES,FID counter,ANO1 block,PREPL inhibitor,PP5 inh,PP1 counter,ANO1 activ,TMEM16A reconf,HEK293 Ca mobil,Parental YFP cnt,ClC-1 rat inh
O=C(COc1ccc(Nc2ccccc2)cc1)Nc1ccncc1,·,100*,19.3,4.1,-3.4,i,18.5%*,i,-0.931,-15.0
CCOC(=O)c1cc(C)n(S(=O)(=O)c2ccc(C)cc2)c1C,-1.7,100*,0.5,0.8,0.4,i,18.0%*,i,-1.12,-4.5
O=S(=O)(/C=C/c1ccccc1)Nc1cccc(S(=O)(=O)NC2=NCCC2)c1,-7.1,i,12.3,-0.3,-1.0,i,·,·,·,·
COc1cc(/C=C/C(=O)OCC(=O)NC(=O)NC(C)C)ccc1O,-16.3,i,6.0,3.7,9.2,i,·,·,·,·
COc1ccc(-c2nc(CS(=O)CC(=O)N3CCN(C)CC3)c(C)o2)cc1 (stereo not drawn),-0.8,i,1.7,-0.8,-0.2,i,·,·,·,·
C#CCn1c(CCNC(=O)c2ccco2)nc2ccccc21,-13.1,i,20.6,-0.5,-1.1,i,·,·,·,·
CCOC(=O)c1c(C)n(C)c2ccc(OC(C)C(=O)OC)cc12 (stereo not drawn),-27.0,i,0.7,5.2,6.8,i,·,·,·,·
CC1(c2nnc(-c3ccccc3)o2)CC(c2cccc(Cl)c2)=NO1 (stereo not drawn),·,i,-29.4,4.4,-1.6,i,·,·,·,·
CCCCCCCCCCCC1N=C(N)NC(CCCO)=C1C(=O)OC (stereo not drawn),·,·,·,·,·,i,·,·,·,·
O=C(NCc1ccc(Cl)cc1)c1ccc(CNc2c(N3CCOCC3)c(=O)c2=O)cc1,-11.3,i,11.4,3.0,0.4,i,·,·,·,·
O=C(c1ccccc1)N1CCN(Cc2ccc3c(c2)OCO3)CC1,-11.0,i,25.1,-0.8,-2.3,·,·,·,·,·
CCOC(=O)c1c(NC(=O)CSc2nnc(Cc3ccccc3)o2)sc(C)c1C,-11.7,100*,14.6,0.5,6.7,i,i,i,-1.2,-0.5
CCOC(=O)c1ccccc1NC(=O)N1CCn2c(C)ccc2C1CC (stereo not drawn),-5.2,i,9.4,1.6,-5.7,i,·,·,·,·
CCOc1ccc(-c2nc(CSCC(=O)N3CCN(c4cccc(OC)c4)CC3)c(C)o2)cc1,-14.6,100*,33.2,1.6,3.4,i,26.5%*,i,-0.908,-14.0
CCN(CC)S(=O)(=O)c1cccc(C(=O)OCC(=O)c2ccc3c(c2)NC(=O)CO3)c1,-2.1,25*,0.9,2.8,3.4,i,i,i,-1.11,-2.5
COc1ccccc1NC(=O)CN1CCN(CC(=O)Nc2ccc(S(N)(=O)=O)cc2)CC1,-17.9,i,3.6,-1.3,0.8,i,i,i,-0.898,-7.0
CCN(CC)S(=O)(=O)c1cc(-c2nnc(-c3ccc(Br)cc3)o2)ccc1Cl,10.8,25*,14.2,2.0,-0.3,i,i,i,-0.861,-12.5
CCCC(=O)OC1CC(C)N(C(=O)c2ccccc2)c2ccc(C)cc21 (stereo not drawn),-33.3,i,8.3,-2.3,2.1,i,·,·,·,·
CCn1c(N2CCN(S(=O)(=O)c3ccc(Cl)cc3)CC2)nc2ccccc21,-18.5,25*,9.7,3.6,1.5,i,i,i,-1.3,-8.0
COc1cccc(/C=C2\CCC(C3CCCC3)C2=O)c1OC (stereo not drawn),-33.1,25*,-4.2,0.3,-0.8,i,18.0%*,i,-0.981,-8.0
Cc1ccc(NC(=O)N2CCC(NC(=O)c3cccc(F)c3)CC2)cc1,-17.6,i,16.4,-1.1,3.6,i,·,·,·,·
O=C(NC1CCCCCC1)c1ccco1,-18.6,i,16.1,0.7,4.4,i,·,·,·,·
Cc1cc(OCC(=O)Nc2ccc(N3CCN(C(=O)c4ccco4)CC3)cc2)cc(C)c1Cl,-1.7,i,24.4,2.7,-4.1,i,·,·,·,·
CCOc1ccc(Br)cc1S(=O)(=O)N1CC(C)OC(C)C1 (stereo not drawn),-8.4,100*,34.4,-0.9,-0.3,i,i,i,-1.13,-10.5
Cc1ccc2[nH]c3c(NCc4ccco4)ncnc3c2c1,9.0,25*,26.0,2.9,-1.8,i,22.0%*,i,-1.13,-20.0
SMILES,FID counter,ANO1 block,PREPL inhibitor,PP5 inh,PP1 counter,ANO1 activ,TMEM16A reconf,HEK293 Ca mobil,Parental YFP cnt,ClC-1 rat inh
Cc1ccc(C(=O)N2CCCC(C(=O)c3ccc(Oc4ccccc4)cc3)C2)cn1 (stereo not drawn),-38.1,100*,13.6,1.3,-1.8,i,29.0%*,i,-0.89,-10.5
CC(NC(=O)c1cc(S(=O)(=O)N2CCOCC2)ccc1N1CCCC1)c1ccc(Cl)c(Cl)c1 (stereo not drawn),·,i,26.4,4.0,-3.7,i,·,·,·,·
Fc1cccc(Cl)c1CSc1nnnn1-c1ccc2c(c1)OCO2,-13.3,25*,-19.0,3.4,4.3,i,i,i,-0.943,-7.0
Cc1ccc(C(=O)COC(=O)CCC(=O)Nc2cccc(Cl)c2)cc1[N+](=O)[O-],2.5,100*,-3.6,0.3,-2.9,i,i,i,-0.906,-14.0
COc1ccc(OC)c(/C=N\NC(=O)c2ccc(-c3ccccc3)cc2)c1,-34.0,i,·,·,·,i,·,·,·,·
CC(=O)c1cccc(NS(=O)(=O)c2ccc(-c3cnc(C4CC4)o3)cc2)c1,-25.4,25*,8.9,2.3,-0.2,i,16.5%*,i,-1.03,-17.0
COCCNC(=O)CCc1nnc2ccc(N3CCC(C)CC3)nn12,-18.4,i,-6.2,-2.5,-0.8,i,·,·,·,·
O=C(NNC(=S)NC1CCCCC1)c1ccccc1Br,-19.5,i,11.8,0.6,3.0,i,·,·,·,·
CC(=O)Nc1ccc(S(=O)(=O)CCC#N)cc1,-0.2,i,-2.4,1.8,1.4,i,i,i,-1.11,-17.5
N#Cc1c(NC(=O)Cn2c(=O)oc3ccccc32)oc(-c2ccccc2)c1-c1ccccc1,-9.9,25*,3.6,0.0,14.8,i,28.5%*,i,-0.939,-12.5
CCN(CC)S(=O)(=O)c1cccc(NC(=O)CNc2cccc(S(=O)(=O)N3CCCC3)c2)c1,-29.6,25*,4.9,-2.5,-2.1,i,i,i,-1.03,-16.5
O=C(OCCN1CCN(c2ncc(C(F)(F)F)cc2Cl)CC1)c1ccc(Cl)cc1,-3.3,100*,12.4,1.3,-2.6,i,i,i,-1.1,-6.5
